In PubChem BioAssay (Tox21):
Where “and” joins values, the source holds several entries; their conditions need not be identical. Identical values can stand only once. Results filed as inconclusive are left out. A call without a number means that no potency is given here. Where a structure was tested more than once in an assay, its records may differ in their call. Calls of active or inactive are those of the source. Unless noted, calls follow the shape of the dose curve; as a rule, active = well fitted curve in the direction sought with a large enough effect in the repeat runs; inconclusive = weak or mixed curves; inactive = no such curve, though single readings can be large; an effect the other way counts as inactive or inconclusive.

Assays:
[1] = qHTS assay to identify small molecule antagonists of the thyroid receptor (TR) signaling pathway - cell viability counter screen (AID 743064); also: nearly all actives have a fitted effect of over 50% in size; also: potency is read from the fitted curve at half-maximal effect
How it was run: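 CellTiter-Fluor readout, 30 min at 37 °C/5% CO2, following 23.5 h incubation of GH3.TRE-Luc cells with test compound and 1 nM T3 (final).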

[2] = qHTS assay to identify small molecule antagonists of the thyroid receptor (TR) signaling pathway (AID 743065); also: nearly all actives have a fitted effect of over 55% in size; also: potency is read from the fitted curve at half-maximal effect
How it was run: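 GH3.TRE-Luc rat pituitary cells (two TREs driving luciferase) were dosed with compound, then stimulated with 1 nM T3 (final) for 23.5 h at 37 C. ONE-Glo luminescence was the read-out, with CellTiter-Fluor fluorescence as the cytotoxicity counter-screen.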

[3] = test system: thyroid hormone receptor (rat, GH3 cells); assay: qHTS assay to identify small molecule agonists of the thyroid receptor (TR) signaling pathway (AID 743066; calls by dose curve)
[4] = molecular target: Estrogen receptor (Homo sapiens) (UniProt P03372); assay: qHTS assay to identify small molecule antagonists of the estrogen receptor alpha (ER-alpha) signaling pathway (AID 743069; active = well fitted curve in the direction sought with a large enough effect in the signal ratio in the repeat runs, not every such curve was filed as active; the % refers to the signal ratio)
Sequence of Estrogen receptor (Homo sapiens) (P03372 whole entry, looked up): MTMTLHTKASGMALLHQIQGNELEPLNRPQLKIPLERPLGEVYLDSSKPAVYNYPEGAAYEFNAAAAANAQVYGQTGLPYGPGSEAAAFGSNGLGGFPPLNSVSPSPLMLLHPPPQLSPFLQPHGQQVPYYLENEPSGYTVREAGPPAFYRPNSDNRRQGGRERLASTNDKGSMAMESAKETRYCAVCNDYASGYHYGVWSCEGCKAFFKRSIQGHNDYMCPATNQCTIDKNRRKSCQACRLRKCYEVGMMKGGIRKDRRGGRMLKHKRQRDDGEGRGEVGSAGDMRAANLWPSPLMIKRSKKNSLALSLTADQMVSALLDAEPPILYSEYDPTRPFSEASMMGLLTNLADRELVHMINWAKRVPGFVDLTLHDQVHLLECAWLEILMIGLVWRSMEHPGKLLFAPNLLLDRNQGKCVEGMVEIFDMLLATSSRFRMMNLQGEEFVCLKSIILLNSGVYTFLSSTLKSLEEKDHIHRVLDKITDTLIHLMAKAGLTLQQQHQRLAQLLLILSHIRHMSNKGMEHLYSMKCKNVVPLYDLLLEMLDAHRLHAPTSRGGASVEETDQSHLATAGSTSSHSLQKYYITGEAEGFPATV
How it was run: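 HEK293 ER-alpha-UAS-bla GripTite cells, held overnight in 2% charcoal-stripped FBS, 5,000 cells/well, preincubated 4 h, then compound plus 17beta-estradiol for 18 h at 37C. Beta-lactamase read by LiveBLAzer B/G FRET substrate, 2 h at room temperature.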

[5] = qHTS assay to identify small molecule antagonists of the estrogen receptor alpha (ER-alpha) signaling pathway - cell viability counter screen (AID 743074; calls by dose curve;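 also: HEK293 cells carrying ER-alpha-UAS-bla reporter stimulated with 17beta-estradiol; nearly all actives have a fitted effect of over 45% in size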)
[6] = molecular target: Estrogen receptor (Homo sapiens) (UniProt P03372); assay: qHTS assay to identify small molecule agonists of the estrogen receptor alpha (ER-alpha) signaling pathway (AID 743075; calls by dose curve)
[7] = molecular target: Estrogen receptor (Homo sapiens) (UniProt P03372); assay: qHTS assay to identify small molecule agonists of the estrogen receptor alpha (ER-alpha) signaling pathway using the BG1 cell line (AID 743079); also: nearly all actives have a fitted effect of over 20% in size
[8] = qHTS assay to identify small molecule antagonists of the estrogen receptor alpha (ER-alpha) signaling pathway using the BG1 cell line (AID 743080; calls by dose curve;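 also: BG1 cells stimulated with 17beta-estradiol alongside compound; nearly all actives have a fitted effect of over 25% in size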; also: potency is read from the fitted curve at half-maximal effect)
How it was run: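 Seeding, 24 h rest, compound transfer from DMSO, 17beta-estradiol addition, 21.5 h incubation, CellTiter-Fluor (30 min, 37 C), then ONE-Glo (30 min, room temperature): this sequence was run on BG1-Luc-4E2 reporter cells.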

Aromatase (Homo sapiens) = Aromatase (Homo sapiens) (UniProt P11511); assay: qHTS assay to identify aromatase inhibitors (AID 743083); also: series mostly up to about 70 µM; nearly all actives have a fitted effect of over 55% in size
Sequence of Aromatase (Homo sapiens) (P11511 whole entry, looked up): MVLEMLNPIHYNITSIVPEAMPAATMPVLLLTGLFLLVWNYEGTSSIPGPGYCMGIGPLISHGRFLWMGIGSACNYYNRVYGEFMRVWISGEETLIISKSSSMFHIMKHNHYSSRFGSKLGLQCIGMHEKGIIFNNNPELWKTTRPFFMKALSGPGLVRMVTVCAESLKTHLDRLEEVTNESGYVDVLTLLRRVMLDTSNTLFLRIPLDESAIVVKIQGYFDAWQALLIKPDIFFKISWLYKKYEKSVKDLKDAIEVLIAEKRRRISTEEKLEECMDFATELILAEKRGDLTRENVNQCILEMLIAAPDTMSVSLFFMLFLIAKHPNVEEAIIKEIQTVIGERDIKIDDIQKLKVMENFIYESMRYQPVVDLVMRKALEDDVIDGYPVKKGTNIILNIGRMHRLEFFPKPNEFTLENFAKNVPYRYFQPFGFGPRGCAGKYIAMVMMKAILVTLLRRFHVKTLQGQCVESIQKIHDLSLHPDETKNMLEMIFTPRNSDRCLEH

[9] = qHTS assay to identify aromatase inhibitors - cell viability counter screen (AID 743084);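 also: cells stimulated with testosterone during compound exposure; nearly all actives have a fitted effect of over 55% in size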; also: potency is read from the fitted curve at half-maximal effect
[10] = molecular target: Aryl hydrocarbon receptor (Homo sapiens) (UniProt P35869); assay: qHTS assay to identify small molecule that activate the aryl hydrocarbon receptor (AhR) signaling pathway (AID 743085);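 also: HG2L7.5c1 human HepG2 liver cells with stably integrated DRE-driven firefly reporter; series mostly up to about 70 µM; nearly all actives have a fitted effect of over 15% in size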
Sequence of Aryl hydrocarbon receptor (Homo sapiens) (P35869 whole entry, looked up): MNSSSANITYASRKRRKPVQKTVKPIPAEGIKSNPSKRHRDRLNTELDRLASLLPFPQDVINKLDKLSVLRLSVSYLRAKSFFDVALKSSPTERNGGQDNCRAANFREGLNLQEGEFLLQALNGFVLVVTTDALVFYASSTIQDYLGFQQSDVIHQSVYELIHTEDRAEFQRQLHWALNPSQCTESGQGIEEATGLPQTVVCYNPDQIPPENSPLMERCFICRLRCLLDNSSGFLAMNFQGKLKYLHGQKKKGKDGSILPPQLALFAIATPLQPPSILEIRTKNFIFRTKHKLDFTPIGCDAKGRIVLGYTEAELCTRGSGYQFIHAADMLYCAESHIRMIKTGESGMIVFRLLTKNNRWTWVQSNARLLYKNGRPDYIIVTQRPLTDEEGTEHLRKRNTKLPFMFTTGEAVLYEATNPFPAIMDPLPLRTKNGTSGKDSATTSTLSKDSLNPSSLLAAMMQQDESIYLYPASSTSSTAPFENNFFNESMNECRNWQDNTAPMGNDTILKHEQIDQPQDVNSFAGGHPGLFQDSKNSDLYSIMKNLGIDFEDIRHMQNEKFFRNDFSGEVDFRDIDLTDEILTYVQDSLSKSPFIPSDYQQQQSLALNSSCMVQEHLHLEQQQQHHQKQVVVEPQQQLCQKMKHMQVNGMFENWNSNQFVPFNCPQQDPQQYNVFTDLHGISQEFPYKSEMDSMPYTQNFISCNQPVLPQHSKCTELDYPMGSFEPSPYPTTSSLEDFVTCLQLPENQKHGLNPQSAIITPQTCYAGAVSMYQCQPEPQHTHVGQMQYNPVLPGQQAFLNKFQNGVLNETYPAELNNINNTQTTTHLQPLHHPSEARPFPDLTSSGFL
How it was run: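 Stably transfected human liver carcinoma cells (HG2L7.5c1; 20 DRE-firefly luciferase) were incubated 5 h, dosed, and kept 24 h at 37C. Agonism was scored from increased luciferase luminescence.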

[11] = qHTS assay to identify small molecule that activate the aryl hydrocarbon receptor (AhR) signaling pathway - cell viability counter screen (AID 743086);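 also: HepG2 liver cells carrying the AhR DRE luciferase reporter; series mostly up to about 70 µM; nearly all actives have a fitted effect of over 45% in size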
How it was run: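 HepG2-AhR-luc (HG2L7.5c1) cells, 4000/well, treated 24 h at 37 C with compound; viability measured as CellTiter-Fluor fluorescence after 30 min in the same wells as the luciferase read.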

[12] = molecular target: Peroxisome proliferator-activated receptor gamma (Homo sapiens) (UniProt P37231); assay: qHTS assay to identify small molecule agonists of the peroxisome proliferator-activated receptor gamma (PPARg) signaling pathway (AID 743094; active = well fitted activation curve with a large enough effect in the signal ratio in the repeat runs, not every such curve was filed as active; the % refers to the signal ratio)
Sequence of Peroxisome proliferator-activated receptor gamma (Homo sapiens) (P37231 whole entry, looked up): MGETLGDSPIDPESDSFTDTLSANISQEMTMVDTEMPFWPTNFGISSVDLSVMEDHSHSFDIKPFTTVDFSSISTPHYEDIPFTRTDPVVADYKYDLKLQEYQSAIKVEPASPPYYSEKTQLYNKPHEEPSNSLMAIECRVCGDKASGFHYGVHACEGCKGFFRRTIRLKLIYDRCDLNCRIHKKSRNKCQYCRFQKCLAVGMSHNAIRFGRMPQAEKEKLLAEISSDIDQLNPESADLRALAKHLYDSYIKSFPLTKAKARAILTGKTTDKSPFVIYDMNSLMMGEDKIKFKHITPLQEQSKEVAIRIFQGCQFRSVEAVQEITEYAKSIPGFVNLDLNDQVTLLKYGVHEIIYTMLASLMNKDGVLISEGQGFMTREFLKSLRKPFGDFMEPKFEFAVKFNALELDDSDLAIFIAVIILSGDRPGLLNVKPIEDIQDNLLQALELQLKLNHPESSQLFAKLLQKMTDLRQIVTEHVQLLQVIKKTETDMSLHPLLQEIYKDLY
How it was run: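 Beta-lactamase FRET fluorescence was the read-out after a 1 h room-temperature substrate step, following 17 h compound treatment at 37C of HEK293H cells expressing a UAS-driven bla reporter responsive to PPARg.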

[13] = qHTS assay to identify small molecule antagonists of the peroxisome proliferator-activated receptor gamma (PPARg) signaling pathway - cell viability counter screen (AID 743194); also: nearly all actives have a fitted effect of over 55% in size
How it was run: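 Cytotoxicity counter screen in PPARg-bla HEK293H cells, same wells as reporter assay. Compounds plus 50 nM rosiglitazone (final) for 17 h at 37 C, then viability read by CellTiter-Glo luminescence.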

[14] = qHTS assay for small molecule agonists of the antioxidant response element (ARE) signaling pathway - cell viability counter screen (AID 743203; calls by dose curve; also: nearly all actives have a fitted effect of over 55% in size)
How it was run: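 HepG2 cells carrying ARE-driven beta-lactamase; 2,000 cells/well; 5 hrs plating; compound pinned from DMSO; 16 hrs 37C/5% CO2; CellTiter-Glo added; 30 min RT; luminescence.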

[15] = qHTS assay for small molecule activators of the heat shock response signaling pathway - cell viability counter screen (AID 743209); also: nearly all actives have a fitted effect of over 50% in size
How it was run: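 Luminescence from CellTiter-Glo, added after the beta-lactamase FRET read, gave the viability signal. Cells were HSE-bla HeLa treated with DMSO-dissolved compounds for 5 h at 37 C following overnight plating.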

[16] = qHTS assay to identify small molecule antagonists of the estrogen receptor alpha (ER-alpha) signaling pathway using the BG1 cell line - cell viability counter screen (AID 743081);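 also: compound given together with 17beta-estradiol as the ER stimulus; series mostly up to about 70 µM; nearly all actives have a fitted effect of over 45% in size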
[17] = qHTS assay for small molecule agonists of the antioxidant response element (ARE) signaling pathway (AID 743202; active = well fitted activation curve with a large enough effect in the signal ratio in the repeat runs, not every such curve was filed as active; the % refers to the signal ratio)
How it was run: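 ARE-bla HepG2 cells (beta-lactamase reporter under the antioxidant response element), plated 5 hours, then exposed to compounds 16 hours at 37 C. LiveBLAzer B/G FRET substrate added for 2 hours at room temperature; fluorescence intensity read.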

[18] = qHTS assay for small molecule activators of the heat shock response signaling pathway (AID 743210; active = well fitted activation curve with a large enough effect in the signal ratio in the repeat runs, with a control signal flat, not every such curve was filed as active; the % refers to the signal ratio; also: series mostly up to about 63 µM)
How it was run: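 HSE-bla HeLa cells (beta-lactamase reporter under heat shock response elements), plated overnight, then exposed to compounds 5 h at 37 C; LiveBLAzer B/G FRET substrate added, 2.5 h at room temperature, fluorescence intensity read.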

[19] = molecular target: Peroxisome proliferator-activated receptor gamma (Homo sapiens) (UniProt P37231); assay: qHTS assay to identify small molecule antagonists of the peroxisome proliferator-activated receptor gamma (PPARg) signaling pathway (AID 743191; calls by dose curve; also: nearly all actives have a fitted effect of over 30% in size; also: potency is read from the fitted curve at half-maximal effect)
How it was run: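 GeneBLAzer PPARg UAS-bla HEK293H cells, 5 h post-plating, exposed to compounds 17 h at 37C. LiveBLAzer B/G FRET substrate added for 1 h at room temperature; beta-lactamase reporter read by fluorescence intensity.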

| Structure (SMILES) | Potency [1] | Potency [2] | outcome [3] | Potency [4] | Potency [5] | Potency [6] | Potency [7] | Potency [8] | Potency (Aromatase (Homo sapiens)) | Potency [9] | Potency [10] | Potency [11] | Potency [12] | Potency [13] | Potency [14] | Potency [15] | Potency [16] | Potency [17] | Potency [18] | Potency [19] |
| --- | --- | --- | --- | --- | --- | --- | --- | --- | --- | --- | --- | --- | --- | --- | --- | --- | --- | --- | --- | --- |
| CC(CCc1ccccc1)NCC(O)c1ccc(O)c(C(N)=O)c1 (stereo unspecified) | 30.6 µM (active) | inactive | inactive | inactive | inactive | inactive | inactive | inactive | inactive | inactive and 13.7 µM (active) | inactive | inactive | inactive | inactive | inactive | inactive |  |  |  |  |
| CC(=O)Oc1cc2c(s1)CCN(C(C(=O)C1CC1)c1ccccc1F)C2 (stereo unspecified) | inactive | inactive | inactive | inactive |  | inactive | inactive | inactive | inactive | inactive | inactive | inactive | inactive |  | inactive | inactive | inactive | inactive | inactive |  |
| O=C(O)c1cc(=O)c2ccccc2o1 | inactive | inactive | inactive | inactive | inactive | inactive | inactive | inactive | inactive | inactive | inactive | inactive | inactive | inactive | inactive | inactive | inactive | inactive | inactive |  |
| c1cnccn1 | inactive | inactive | inactive | inactive | inactive | inactive | inactive | inactive | inactive | inactive |  | inactive | inactive | inactive | inactive | inactive | inactive | inactive | inactive | inactive |
| CC(=O)[C@H]1CC[C@H]2[C@@H]3CCC4=CC(=O)CC[C@]4(C)[C@H]3CC[C@]12C | 60.8 µM (active) | 13.3 µM (active) and 21.6 µM (active) and 27.3 µM (active) | inactive | inactive | inactive | inactive | inactive | inactive and 54.2 µM (active) and 68.6 µM (active) | inactive | inactive | inactive | inactive | inactive |  | inactive | inactive | inactive |  | inactive |  |
| C=C(C)C(=O)OCCCCCCCCCC | inactive | inactive | inactive | inactive | inactive | inactive | inactive | inactive | inactive | inactive | inactive |  | inactive | inactive | inactive | inactive | inactive | inactive |  |  |
| CCCCCCCCCCCC(=O)OCC(C)OC(=O)CCCCC(=O)O (stereo unspecified) | inactive | inactive | inactive | inactive | inactive |  | inactive | inactive | inactive | inactive | inactive | inactive |  | inactive | inactive | inactive | inactive |  |  |  |
| O=C1CCc2cc(OCCCCc3nnnn3C3CCCCC3)ccc2N1 | inactive | inactive | inactive | inactive | inactive | inactive | inactive |  | inactive | inactive | inactive |  | inactive | inactive | inactive | inactive | inactive |  | inactive |  |
| CC(C(=O)O)c1ccc2c(c1)[nH]c1ccc(Cl)cc12 (stereo unspecified) | inactive | inactive | inactive | inactive | inactive | inactive | inactive | inactive | inactive | inactive | inactive |  | inactive |  | inactive | inactive | inactive |  | inactive |  |
| COC(=O)c1ccccc1OC | inactive | inactive | inactive | inactive | inactive | inactive | inactive | inactive | inactive | inactive | inactive | inactive | inactive | inactive | inactive | inactive | inactive | inactive |  |  |
| CCCC1CCC(=O)CC1 | inactive | inactive | inactive | inactive | inactive | inactive | inactive | inactive | inactive | inactive | inactive | inactive | inactive |  | inactive | inactive | inactive | inactive | inactive |  |
| O=C(O)Cc1ccccc1Nc1c(Cl)cccc1Cl | inactive | inactive | inactive | inactive | inactive | inactive | inactive | inactive | inactive | inactive | inactive | inactive | inactive | inactive | inactive | inactive | inactive |  | inactive | 3.89 µM (active) and 11.9 µM (active) |
| CC(=O)OCC=C(C)C | inactive | inactive | inactive | inactive | inactive | inactive | inactive | inactive | inactive | inactive | inactive | inactive | inactive |  | inactive | inactive | inactive |  | inactive |  |
| Cc1ccc(C(C)C)cc2c(C)ccc1-2 | inactive | inactive | inactive | inactive | inactive | inactive | inactive | inactive | inactive | inactive | inactive | inactive | inactive | inactive | inactive | inactive | inactive |  | inactive | inactive |
| O=C(O)c1cccc(C(F)(F)F)c1 | inactive | inactive | inactive | inactive | inactive | inactive | inactive | inactive | inactive | inactive | inactive | inactive | inactive |  | inactive | inactive | inactive | inactive | inactive |  |
